Test results as given in the supplement of paper PMC11732987, “Enantioselective OTUD7B fragment discovery through chemoproteomics screening and high-throughput optimisation” (Communications Chemistry, 2025).

Key:
Test in all cases: log2 ratio of Biotin-Ahx-Ub-VS probe labelling (fragment/DMSO); higher = less target engagement (more negative = stronger competition), active = hit call of the paper (q ≤ 0.05, log2 ratio ≤ -1)
Settings in all cases: compound concentration: 200 uM; treatment time: 3 h
USP34 = USP34 (UniProt Q70CQ2)
Outline: (§1)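 HEK293T lysate (495 µg per sample, in Tris/CHAPS/IGEPAL buffer with protease inhibitors) was treated in triplicate with fragment at 200 µM or with DMSO for 3 h. It was then treated with Biotin-Ahx-Ub-VS (0.5 µM final) for 1 h. Labelled DUBs were NeutrAvidin-enriched, digested with LysC and trypsin, and run by diaPASEF LC-MS/MS. Spectronaut label-free quantities were global-median-normalised. Values are average log2 ratios fragment/DMSO by unpaired t-test, using proteins with ≥2 unique peptides.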

USP36 = biological target: T1, USP36 (UniProt Q9P275)
T1 sequence (whole entry): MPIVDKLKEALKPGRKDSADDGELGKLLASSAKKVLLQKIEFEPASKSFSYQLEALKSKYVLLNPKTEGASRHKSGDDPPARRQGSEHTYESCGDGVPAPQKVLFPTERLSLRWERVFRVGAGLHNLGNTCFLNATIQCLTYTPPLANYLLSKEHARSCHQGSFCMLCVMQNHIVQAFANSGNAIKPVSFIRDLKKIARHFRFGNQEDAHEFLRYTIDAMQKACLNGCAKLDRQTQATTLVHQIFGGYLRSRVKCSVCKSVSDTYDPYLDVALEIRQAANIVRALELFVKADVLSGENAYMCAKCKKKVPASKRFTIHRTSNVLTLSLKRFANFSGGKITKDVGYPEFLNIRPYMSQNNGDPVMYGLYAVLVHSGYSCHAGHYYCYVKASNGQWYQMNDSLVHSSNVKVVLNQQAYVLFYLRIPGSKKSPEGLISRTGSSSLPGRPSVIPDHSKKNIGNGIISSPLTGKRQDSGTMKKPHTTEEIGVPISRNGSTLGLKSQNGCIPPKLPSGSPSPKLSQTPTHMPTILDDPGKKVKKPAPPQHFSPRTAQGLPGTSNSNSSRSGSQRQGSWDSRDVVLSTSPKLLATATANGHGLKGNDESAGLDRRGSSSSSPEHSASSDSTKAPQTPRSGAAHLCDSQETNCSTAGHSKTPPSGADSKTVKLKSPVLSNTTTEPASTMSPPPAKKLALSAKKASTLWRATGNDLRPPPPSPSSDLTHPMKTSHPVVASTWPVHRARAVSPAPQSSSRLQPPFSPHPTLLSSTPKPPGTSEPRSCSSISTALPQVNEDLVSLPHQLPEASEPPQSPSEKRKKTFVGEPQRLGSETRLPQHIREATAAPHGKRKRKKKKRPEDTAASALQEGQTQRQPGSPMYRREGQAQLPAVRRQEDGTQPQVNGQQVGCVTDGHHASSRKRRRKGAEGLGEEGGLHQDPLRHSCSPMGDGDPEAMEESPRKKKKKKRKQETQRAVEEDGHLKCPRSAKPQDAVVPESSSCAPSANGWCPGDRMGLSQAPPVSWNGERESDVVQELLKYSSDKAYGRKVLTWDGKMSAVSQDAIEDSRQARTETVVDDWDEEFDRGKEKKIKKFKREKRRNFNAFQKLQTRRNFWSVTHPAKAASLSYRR
Outline: as §1

USP38 = biological target: T2, USP38 (UniProt Q8NB14)
T2 sequence (whole entry): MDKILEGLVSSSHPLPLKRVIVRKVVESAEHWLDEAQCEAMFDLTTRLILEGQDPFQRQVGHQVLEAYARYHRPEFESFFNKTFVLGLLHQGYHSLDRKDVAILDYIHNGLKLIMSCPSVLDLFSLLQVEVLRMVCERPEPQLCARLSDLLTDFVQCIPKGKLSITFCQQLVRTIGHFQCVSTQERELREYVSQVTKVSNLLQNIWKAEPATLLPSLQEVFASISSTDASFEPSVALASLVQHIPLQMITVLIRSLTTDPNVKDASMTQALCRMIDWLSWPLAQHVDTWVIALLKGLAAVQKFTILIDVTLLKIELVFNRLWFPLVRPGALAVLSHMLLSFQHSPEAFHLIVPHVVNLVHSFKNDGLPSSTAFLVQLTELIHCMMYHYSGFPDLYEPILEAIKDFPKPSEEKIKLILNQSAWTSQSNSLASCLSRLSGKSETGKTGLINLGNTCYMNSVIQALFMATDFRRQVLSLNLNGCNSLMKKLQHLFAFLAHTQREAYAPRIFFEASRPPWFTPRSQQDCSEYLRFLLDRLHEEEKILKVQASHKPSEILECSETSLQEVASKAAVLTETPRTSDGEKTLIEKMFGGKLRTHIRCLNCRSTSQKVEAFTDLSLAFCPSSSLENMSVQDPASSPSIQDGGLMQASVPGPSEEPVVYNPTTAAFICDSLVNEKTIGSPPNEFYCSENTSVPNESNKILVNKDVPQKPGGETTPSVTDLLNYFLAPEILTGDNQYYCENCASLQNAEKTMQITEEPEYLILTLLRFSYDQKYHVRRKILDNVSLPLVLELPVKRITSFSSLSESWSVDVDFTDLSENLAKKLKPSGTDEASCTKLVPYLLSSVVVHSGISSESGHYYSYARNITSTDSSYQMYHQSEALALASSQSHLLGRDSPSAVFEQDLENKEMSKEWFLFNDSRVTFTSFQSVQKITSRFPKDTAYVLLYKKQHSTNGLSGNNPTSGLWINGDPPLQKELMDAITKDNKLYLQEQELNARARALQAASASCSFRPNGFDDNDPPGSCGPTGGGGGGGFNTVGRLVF
Outline: as §1

USP39 = biological target: T3, USP39 (UniProt Q53GS9)
T3 sequence (whole entry): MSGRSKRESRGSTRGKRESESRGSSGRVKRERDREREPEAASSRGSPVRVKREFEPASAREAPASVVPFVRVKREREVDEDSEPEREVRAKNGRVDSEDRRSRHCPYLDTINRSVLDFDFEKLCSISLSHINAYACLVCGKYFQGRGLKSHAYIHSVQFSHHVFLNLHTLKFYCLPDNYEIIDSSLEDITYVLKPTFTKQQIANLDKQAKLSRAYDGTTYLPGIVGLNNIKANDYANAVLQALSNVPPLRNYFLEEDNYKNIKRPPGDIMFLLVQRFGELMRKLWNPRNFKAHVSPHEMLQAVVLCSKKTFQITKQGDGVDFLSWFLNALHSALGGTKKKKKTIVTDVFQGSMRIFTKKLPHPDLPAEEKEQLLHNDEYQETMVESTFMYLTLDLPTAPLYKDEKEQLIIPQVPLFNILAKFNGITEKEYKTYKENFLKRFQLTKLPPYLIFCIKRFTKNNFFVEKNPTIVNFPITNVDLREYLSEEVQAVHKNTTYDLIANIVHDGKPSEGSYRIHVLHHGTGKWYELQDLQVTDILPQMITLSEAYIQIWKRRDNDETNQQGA
Outline: as §1

USP4 = biological target: T4, USP4 (UniProt Q13107)
T4 sequence (whole entry): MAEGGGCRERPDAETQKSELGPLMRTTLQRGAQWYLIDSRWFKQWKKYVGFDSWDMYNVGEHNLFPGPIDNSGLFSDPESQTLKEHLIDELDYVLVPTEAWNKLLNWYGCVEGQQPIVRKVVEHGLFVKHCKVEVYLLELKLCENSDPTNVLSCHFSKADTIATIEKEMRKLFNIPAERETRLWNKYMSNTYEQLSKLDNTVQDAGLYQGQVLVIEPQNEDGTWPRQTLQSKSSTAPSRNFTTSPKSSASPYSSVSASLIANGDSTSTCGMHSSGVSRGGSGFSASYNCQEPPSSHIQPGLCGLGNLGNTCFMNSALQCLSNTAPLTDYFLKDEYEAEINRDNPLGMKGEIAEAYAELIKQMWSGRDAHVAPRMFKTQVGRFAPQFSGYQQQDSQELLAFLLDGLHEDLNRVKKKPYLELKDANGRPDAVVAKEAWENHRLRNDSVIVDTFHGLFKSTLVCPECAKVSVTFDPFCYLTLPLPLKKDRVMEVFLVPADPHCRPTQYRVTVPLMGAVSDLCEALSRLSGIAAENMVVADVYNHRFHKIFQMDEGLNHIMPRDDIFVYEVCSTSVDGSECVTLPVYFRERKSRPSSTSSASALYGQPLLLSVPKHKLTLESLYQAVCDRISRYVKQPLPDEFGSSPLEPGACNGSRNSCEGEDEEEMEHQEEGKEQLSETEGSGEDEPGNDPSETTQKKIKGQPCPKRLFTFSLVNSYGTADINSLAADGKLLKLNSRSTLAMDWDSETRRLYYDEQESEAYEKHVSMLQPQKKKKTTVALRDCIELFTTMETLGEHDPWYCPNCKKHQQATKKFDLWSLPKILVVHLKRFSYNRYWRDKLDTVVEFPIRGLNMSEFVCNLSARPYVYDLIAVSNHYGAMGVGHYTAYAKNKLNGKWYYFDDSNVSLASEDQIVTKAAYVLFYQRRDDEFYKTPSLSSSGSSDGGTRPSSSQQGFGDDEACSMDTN
Outline: as §1

Measured: log2 ratio of Biotin-Ahx-Ub-VS probe labelling

Chain of USP34 (Q70CQ2 whole entry, the tested form may be a part): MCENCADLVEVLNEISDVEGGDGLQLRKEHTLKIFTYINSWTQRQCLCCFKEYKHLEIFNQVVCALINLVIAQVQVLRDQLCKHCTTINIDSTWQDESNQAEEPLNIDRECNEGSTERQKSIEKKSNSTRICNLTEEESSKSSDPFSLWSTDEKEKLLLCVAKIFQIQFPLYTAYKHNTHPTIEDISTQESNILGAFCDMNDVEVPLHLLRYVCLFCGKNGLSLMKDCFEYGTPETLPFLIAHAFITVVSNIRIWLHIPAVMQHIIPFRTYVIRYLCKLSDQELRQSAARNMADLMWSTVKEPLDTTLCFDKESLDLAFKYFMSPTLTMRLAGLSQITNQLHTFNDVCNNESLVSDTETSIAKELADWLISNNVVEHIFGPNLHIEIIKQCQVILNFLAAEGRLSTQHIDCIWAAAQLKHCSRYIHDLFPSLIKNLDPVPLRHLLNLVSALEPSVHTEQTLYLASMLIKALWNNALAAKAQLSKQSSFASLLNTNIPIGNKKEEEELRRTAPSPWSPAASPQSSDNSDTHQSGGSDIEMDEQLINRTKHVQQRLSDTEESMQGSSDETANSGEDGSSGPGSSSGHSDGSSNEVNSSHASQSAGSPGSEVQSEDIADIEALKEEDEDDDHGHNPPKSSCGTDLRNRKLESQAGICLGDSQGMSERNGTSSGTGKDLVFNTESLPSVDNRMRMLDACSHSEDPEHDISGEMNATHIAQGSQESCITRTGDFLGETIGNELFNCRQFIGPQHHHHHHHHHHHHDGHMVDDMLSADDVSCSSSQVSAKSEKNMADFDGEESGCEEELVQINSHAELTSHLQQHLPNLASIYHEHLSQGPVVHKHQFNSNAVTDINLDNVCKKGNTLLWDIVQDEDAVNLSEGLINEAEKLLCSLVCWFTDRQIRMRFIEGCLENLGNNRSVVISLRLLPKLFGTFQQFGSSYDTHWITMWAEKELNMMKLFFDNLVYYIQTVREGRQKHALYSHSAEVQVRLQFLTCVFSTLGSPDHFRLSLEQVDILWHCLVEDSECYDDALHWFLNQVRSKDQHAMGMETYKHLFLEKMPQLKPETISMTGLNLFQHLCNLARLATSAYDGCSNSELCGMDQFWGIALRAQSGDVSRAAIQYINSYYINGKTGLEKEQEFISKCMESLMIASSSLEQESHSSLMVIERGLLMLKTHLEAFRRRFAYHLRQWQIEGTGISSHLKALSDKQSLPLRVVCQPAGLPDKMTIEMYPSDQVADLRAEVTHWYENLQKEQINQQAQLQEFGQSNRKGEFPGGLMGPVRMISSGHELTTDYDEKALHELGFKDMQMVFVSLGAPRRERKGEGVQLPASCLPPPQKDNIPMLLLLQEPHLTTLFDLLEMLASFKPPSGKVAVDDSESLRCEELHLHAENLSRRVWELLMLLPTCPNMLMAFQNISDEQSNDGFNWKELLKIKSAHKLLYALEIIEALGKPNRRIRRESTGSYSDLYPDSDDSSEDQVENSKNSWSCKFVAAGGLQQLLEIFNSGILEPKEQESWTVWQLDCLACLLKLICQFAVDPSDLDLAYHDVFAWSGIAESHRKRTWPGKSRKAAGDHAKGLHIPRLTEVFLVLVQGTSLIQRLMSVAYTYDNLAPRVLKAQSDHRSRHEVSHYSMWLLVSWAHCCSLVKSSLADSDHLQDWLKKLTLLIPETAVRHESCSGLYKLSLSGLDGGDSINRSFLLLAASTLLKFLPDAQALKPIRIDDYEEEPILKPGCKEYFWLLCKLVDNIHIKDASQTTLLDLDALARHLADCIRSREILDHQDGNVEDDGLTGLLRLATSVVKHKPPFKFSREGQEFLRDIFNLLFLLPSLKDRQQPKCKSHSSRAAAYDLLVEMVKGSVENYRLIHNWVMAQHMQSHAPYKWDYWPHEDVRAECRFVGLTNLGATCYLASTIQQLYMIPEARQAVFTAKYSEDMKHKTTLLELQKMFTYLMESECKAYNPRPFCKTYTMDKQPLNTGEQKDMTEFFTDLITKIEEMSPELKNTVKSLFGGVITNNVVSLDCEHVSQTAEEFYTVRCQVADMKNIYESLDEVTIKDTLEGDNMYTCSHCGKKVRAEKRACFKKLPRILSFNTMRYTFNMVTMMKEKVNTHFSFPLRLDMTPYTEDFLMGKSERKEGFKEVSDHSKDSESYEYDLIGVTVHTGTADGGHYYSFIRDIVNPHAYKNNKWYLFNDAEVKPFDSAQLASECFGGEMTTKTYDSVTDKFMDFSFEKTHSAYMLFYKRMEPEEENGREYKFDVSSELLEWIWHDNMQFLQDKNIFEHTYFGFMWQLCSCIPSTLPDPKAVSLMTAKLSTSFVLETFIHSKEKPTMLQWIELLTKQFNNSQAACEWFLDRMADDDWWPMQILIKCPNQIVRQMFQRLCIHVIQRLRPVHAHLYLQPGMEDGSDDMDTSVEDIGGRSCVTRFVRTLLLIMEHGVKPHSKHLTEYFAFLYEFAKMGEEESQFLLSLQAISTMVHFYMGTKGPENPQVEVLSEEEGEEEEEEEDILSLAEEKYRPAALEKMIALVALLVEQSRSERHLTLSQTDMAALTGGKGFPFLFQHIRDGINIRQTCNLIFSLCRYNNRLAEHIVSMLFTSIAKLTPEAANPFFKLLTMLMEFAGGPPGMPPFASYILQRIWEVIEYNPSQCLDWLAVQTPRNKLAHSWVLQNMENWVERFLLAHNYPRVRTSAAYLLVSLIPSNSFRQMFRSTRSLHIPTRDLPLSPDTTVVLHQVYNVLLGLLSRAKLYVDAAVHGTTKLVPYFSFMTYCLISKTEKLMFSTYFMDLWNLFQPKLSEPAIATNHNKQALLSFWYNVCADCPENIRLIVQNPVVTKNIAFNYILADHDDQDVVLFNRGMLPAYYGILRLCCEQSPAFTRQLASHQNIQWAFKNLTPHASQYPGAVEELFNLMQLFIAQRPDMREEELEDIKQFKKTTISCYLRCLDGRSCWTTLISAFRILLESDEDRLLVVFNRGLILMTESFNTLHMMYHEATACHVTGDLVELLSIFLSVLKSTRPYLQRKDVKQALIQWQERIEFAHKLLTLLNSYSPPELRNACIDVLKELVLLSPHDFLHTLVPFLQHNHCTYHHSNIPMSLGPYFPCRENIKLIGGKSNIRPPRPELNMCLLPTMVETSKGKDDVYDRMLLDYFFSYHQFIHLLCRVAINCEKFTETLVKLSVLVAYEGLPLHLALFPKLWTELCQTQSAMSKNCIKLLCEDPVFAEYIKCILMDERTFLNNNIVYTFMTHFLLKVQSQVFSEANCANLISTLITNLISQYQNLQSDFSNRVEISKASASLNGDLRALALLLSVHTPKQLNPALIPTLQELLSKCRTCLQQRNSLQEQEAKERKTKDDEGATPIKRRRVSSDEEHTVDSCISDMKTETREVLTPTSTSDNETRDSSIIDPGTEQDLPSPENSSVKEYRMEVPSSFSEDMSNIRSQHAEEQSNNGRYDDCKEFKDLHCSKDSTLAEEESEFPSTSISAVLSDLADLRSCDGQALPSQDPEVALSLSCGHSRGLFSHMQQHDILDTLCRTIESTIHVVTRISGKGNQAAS

COc1ccccc1C(C)NC(=O)CCl (stereo not given)
inactive: USP34 -0.129 | USP36 -0.00263 | USP38 -0.182 | USP39 -0.155 | USP4 -0.226
